Measurements taken from PubChem BioAssay (NCATS).
Results filed as inconclusive are left out. A call without a number means that no potency is given here. Active and inactive are the calls of the source. The call rests on the fitted dose curve; in most records, active means well fitted curve in the direction sought with a large enough effect; inconclusive means small, poorly fitted or top-dose-only effect, or another doubt; inactive means no such curve, though single readings can be large; an effect the other way counts as inactive or inconclusive.

Columns and labels:
[1] = biological target: Glutathione peroxidase 1 (Homo sapiens) (UniProt P07203); experiment: Primary qHTS Assay for Inhibitors of Recombinant Selenoprotein Glutathione Peroxidase 1 (GPX1) (AID 1845191); further: nearly all actives have a fitted effect of over 65% in size; further: potency means the concentration at half of the fitted maximal effect
Chain of Glutathione peroxidase 1 (Homo sapiens) (P07203 whole entry, looked up): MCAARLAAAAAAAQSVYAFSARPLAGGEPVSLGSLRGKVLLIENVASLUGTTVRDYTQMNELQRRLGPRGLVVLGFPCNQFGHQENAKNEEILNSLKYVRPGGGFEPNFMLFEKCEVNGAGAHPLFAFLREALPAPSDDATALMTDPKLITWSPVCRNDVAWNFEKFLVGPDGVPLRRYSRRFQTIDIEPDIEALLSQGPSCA
Method in brief: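 NADPH consumption tracked by fluorescence at 340/450 nm between t=0 and t=15 min, room temperature. Final mix: 10 nM GPX1, 100 nM glutathione reductase, 1 mM GSH, 0.5 mM NADPH, 0.5 mM cumene hydroperoxide, 0.01% BSA; 30 min compound–enzyme preincubation.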

[2] = biological target: Phospholipid hydroperoxide glutathione peroxidase GPX4 (Homo sapiens) (UniProt P36969); experiment: Primary qHTS Assay for Inhibitors of Recombinant Selenoprotein Glutathione Peroxidase 4 (GPX4) (AID 1845192); further: nearly all actives have a fitted effect of over 65% in size
Chain of Phospholipid hydroperoxide glutathione peroxidase GPX4 (Homo sapiens) (P36969 whole entry, looked up): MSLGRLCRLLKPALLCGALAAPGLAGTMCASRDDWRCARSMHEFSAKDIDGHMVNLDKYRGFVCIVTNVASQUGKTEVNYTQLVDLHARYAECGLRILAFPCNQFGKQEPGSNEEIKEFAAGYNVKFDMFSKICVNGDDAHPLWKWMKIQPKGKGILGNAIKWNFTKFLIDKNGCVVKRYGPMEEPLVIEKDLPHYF
Method in brief: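 NADPH consumption followed by fluorescence at 340/450 nm, t=0 and after 15 min at room temperature. Reaction started with cumene hydroperoxide (0.5 mM final) after 30 min compound–GPX4 preincubation; final 200 nM GPX4, 100 nM GR, 1 mM GSH, 0.5 mM NADPH.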

[3] = biological target: Luciferin 4-monooxygenase (Photinus pyralis) (UniProt P08659); experiment: Primary firefly luciferase (FLuc) qHTS assay for identification of artifact compounds. (AID 1845220); further: nearly all actives have a fitted effect of over 60% in size; further: potency means the concentration at half of the fitted maximal effect
Method in brief: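 Cell-free, 1536-well qHTS. Buffer pH 7.6 with 0.01% Tween-20 and 0.05% BSA; 10 uM D-luciferin, 10 uM ATP; 10 nM P. pyralis luciferase; luminescence after 5 min.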

[4] = Primary fluorescence-based thiol-reactive (MSTI) qHTS assay for identification of artifact compounds. (AID 1845221); further: nearly all actives have a fitted effect of over 65% in size; further: potency means the concentration at half of the fitted maximal effect
Method in brief: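 Reactivity toward the thiol probe MSTI (4 uM) is scored by fluorescence at Ex/Em 525/598 nm after 1 h at room temperature. Acetyl-MSTI and MSTI define the activity scale.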

[5] = system: Nanoluciferase (engineered Oplophorus gracilirostris luciferase); experiment: Primary Nanoluciferase (NLuc) qHTS assay for identification of artifact compounds. (AID 1845222); further: series mostly up to about 54 µM
Method in brief: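 Compounds are pinned into diluted (1:55) conditioned medium of NLuc-expressing S16 cells and held 15 min at room temperature protected from light. Nano-Glo substrate follows, and luminescence is read 5 min later.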

[6] = Primary redox qHTS assay for identification of artifact compounds. (AID 1845223)
Method in brief: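 Redox-cycling detection via DTT (250 uM final) oxidation coupled to Amplex Red (25 uM)/HRP (250 mU/mL) in HBSS. 15 min preincubation plus 30 min after DTT, room temperature. Ex/Em 525/598 nm; 4-parameter Hill fit against DMSO and 10 uM DA3003.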

Structure (SMILES)	Potency [1]	Potency [2]	Potency [3]	Potency [4]	Potency [5]	Potency [6]
C=C(C(=O)O[C@H]1C/C(C)=C/CC/C(CO)=C/[C@H]2OC(=O)C(=C)[C@H]12)C(O)CO (stereo partly drawn)	inactive	inactive	inactive	inactive	inactive	inactive
C=C(C=O)[C@]1(O)C[C@@]2(C)C(=CC1=O)C=C[C@H](OC(=O)/C=C/C=C/[C@H](C)CC)[C@@H]2C	inactive	inactive	inactive	inactive	inactive	inactive
O=C(Nc1cc(C(F)(F)F)ccc1N1CCCCC1)c1ccncc1	inactive	inactive	inactive	inactive	inactive	inactive
COc1cc2nc(C3CC3)nc(N3CCN(c4ccccc4OC)CC3)c2cc1OC	inactive	inactive	inactive	inactive	inactive	inactive
CC(=O)C1(C)CCC2C3C=C(C)C4=CC(=O)CCC4(C)C3CCC21C (stereo not drawn)	inactive	inactive	inactive	inactive	inactive	inactive
C/C=C(\C)C(=O)OC1C(C)C2(O)C(C=C(CO)CC3(O)C(=O)C(C)=CC32)C2C(C)(C)C12OC(=O)C(C)C (stereo not drawn)	inactive	inactive	inactive	inactive	inactive	inactive
COc1cc(OC)c2c(=O)[nH]c(-c3cc(C)c(OCCO)c(C)c3)nc2c1	inactive	inactive	15.1 µM (active)	inactive	inactive	inactive
COc1c2c(c(C)c3c1C(=O)OC3)O[C@@]1(C)C[C@@H](OC(C)=O)[C@]34O[C@](OC)(CC[C@]3(C)[C@H]1C2)OC4(C)C	inactive	inactive	inactive	inactive	inactive	inactive
NC(=O)c1nc(Nc2ccccc2)sc1NC(=O)C1CCCCC1	inactive	inactive	inactive	1.68 µM (active)	inactive	inactive
C=C1CC[C@@H]2[C@](C)(CO)[C@H](O)CC[C@@]2(C)[C@@H]1C/C=C1/C(=O)OCC1O (stereo partly drawn)	inactive	inactive	inactive	inactive	inactive	inactive
Fc1ccc(-c2nc(-c3c(F)cccc3F)[nH]c2-c2ccncc2)cc1	inactive	inactive	inactive	inactive	inactive	inactive
Cc1nc(C#Cc2ccnc(Cl)c2)c(C)n1-c1ccc(OC(F)(F)F)cc1	inactive	inactive	inactive	inactive	inactive	inactive
CCC(C)CC(=O)OC1C(=O)C(CO)=CC(O)C1C(C)C (stereo not drawn)	inactive	inactive	inactive	inactive	inactive	inactive
CCCC(Nc1nc(-c2ccc(NC(=O)NCC)c(OC)c2)ncc1C)c1cccnc1 (stereo not drawn)	inactive	inactive	inactive	inactive	inactive	inactive
CC(=O)OC(C)(C)/C=C/C(=O)C(C)(O)C1C(O)CC2(C)C3CC=C(C(C)(C)C(=O)O)C(CC(=O)O)C3(C)C(=O)CC12C (stereo not drawn)	inactive	inactive	inactive	inactive	inactive	inactive
CC1=CC2/C=C(\C)CCC3OC(C)(C)OC3CCC(=O)C23C(=O)NC(CC(C)C)C3C1C (stereo not drawn)	inactive	inactive	inactive	inactive	inactive	inactive
O=C(CSc1nc2ccccc2c(=O)n1-c1ccccc1)Nc1ccc2c(c1)CCC2	inactive	inactive	inactive	inactive	inactive	inactive
Cc1cc(-c2ncc(-c3cccnc3)cc2/C=C/c2ccccc2)cnc1-c1cccnc1	18 µM (active)	inactive	inactive	inactive	inactive	inactive
Cc1c(OCc2cccc(-c3ccc(C(=O)O)cc3)c2)cc2c(c1C)C(=O)C(C1CCCC1)C2 (stereo not drawn)	inactive	inactive	inactive	inactive	inactive	inactive

Structure (SMILES)	Potency [1]	Potency [2]	Potency [3]	Potency [4]	Potency [5]	Potency [6]
Cc1cccc(C#Cc2cc(F)cc(C#N)c2)n1	inactive	inactive	inactive	inactive	inactive	inactive
CN1CCN(Cc2ccc(NC(=O)Cc3ccc(Oc4cc(NC(=O)C5CC5)ncn4)cc3)cc2C(F)(F)F)CC1	inactive	inactive	inactive	inactive	inactive	inactive
Nc1nc2c(ncn2C2OC3COP(=O)(O)OC3C2O)c(=O)[nH]1 (stereo not drawn)	inactive	inactive	inactive	inactive	inactive	inactive
COc1ccc2c(c1O[C@H]1CCNC1)CCC2	inactive	inactive	inactive	inactive	inactive	inactive
C#CCOc1ccc2c(c1)c(-c1ccc(C(C)C)cc1)nc(=O)n2C(C)C	inactive	inactive	inactive	inactive	inactive	inactive
COC(=O)c1ccnc(-c2cc(C(=O)Nc3ccc(C4(N)CC4)cc3)ccn2)c1	inactive	inactive	inactive	inactive	inactive	inactive
CN(C)C(=O)COC(=O)c1cc(-c2ccc(C3CCNCC3)cc2)c2ccc(-c3ccc(C(F)(F)F)cc3)cc2c1	inactive	inactive	inactive	inactive	inactive	inactive
CN(C)CCN(Cc1ccc(-c2ccc(CNCCc3ccccc3)cc2)cc1)C(=O)CCC1CCCC1	inactive	inactive	inactive	inactive	inactive	inactive
CC(C)(C)c1ccc(NC(=O)N2CCN(c3ncccc3Cl)CC2)cc1	inactive	inactive	inactive	inactive	inactive	inactive
FC(F)(F)c1ccccc1-c1cc(C(F)(F)F)c2nc(C3=NOC4(CCCCC4)C3)[nH]c2c1	inactive	inactive	inactive	inactive	inactive	inactive
C=C1CCC2C(C)(C(=O)O)CCCC2(C)C1CCC1=CCOC1=O (stereo not drawn)	inactive	inactive	inactive	inactive	inactive	inactive
CCCN(CCc1ccsc1)C1CCc2c(O)cccc2C1 (stereo not drawn)	inactive	inactive	inactive	inactive	inactive	inactive
CCNC(=O)Nc1ccc(-c2nc3c(c(N4CCOCC4C)n2)CCN(C2COC2)C3)cc1 (stereo not drawn)	inactive	inactive	inactive	inactive	inactive	inactive
CCOc1ccc(S(=O)(=O)N2CCCCCC2)c2ccccc12	inactive	inactive	inactive	inactive	inactive	inactive
COC1CC(=O)C23C(=O)NC(CC(C)C)C2C(C)C(C)=CC3/C=C(\C)CCCC1O (stereo not drawn)	inactive	inactive	inactive	inactive	inactive	inactive
CCn1c(-c2nonc2N)nc2c(C#CC(C)(C)O)ncc(OCC3CCCNC3)c21 (stereo not drawn)	inactive	inactive	inactive	inactive	inactive	inactive
Cc1cc(C)c(-n2cc(C)c3c(Cl)nc(C)nc32)c(C)c1	inactive	inactive	inactive	inactive	inactive	inactive
CC12CCC(OC3OC(CO)C(O)C(O)C3OC3OC(CO)C(O)C(O)C3O)CC1CCC1C2CCC2(C)/C(=C3/COC(=O)C3)CCC12O (stereo not drawn)	inactive	inactive	inactive	inactive	inactive	inactive
Cc1csc2c(N[C@@H](C)CN3CCN(S(=O)(=O)c4ccc(Cl)c(Cl)c4)CC3)ncnc12	inactive	inactive	inactive	inactive	inactive	inactive
